Results filed as inconclusive are left out. The source made the active and inactive calls. Calls follow the shape of the dose curve; as a rule, active = well fitted curve in the direction sought with a large enough effect; inconclusive = small, poorly fitted or top-dose-only effect, or another doubt; inactive = no such curve, though single readings can be large; an effect the other way counts as inactive or inconclusive.
Assays:
[1] = Cellular Toxicity (caspase-3) Mesangial (AID 660); settings: mesangial cells, normalized: DMSO 0%, 100 µM tamoxifen 100%; at 91.7 µM (top of the series);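 also: combined caspase 3 and 7 activity read by Caspase-Glo luminescence; cells exposed to compound for 16 h before the caspase read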
How it was run: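 Concentration-response qHTS: compound-induced rise in caspase 3/7 luminescence in human mesangial cells after 16 h, normalized to DMSO and 100 uM tamoxifen controls.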

[2] = Cellular Toxicity (caspase-3) SK-N-SH (AID 661);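 also: 0% = DMSO basal and 100% = 10 µM staurosporine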
How it was run: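 Caspase 3/7 activation is measured as a luminescence increase from aminoluciferin released by substrate cleavage in SK-N-SH cells after 16 hr compound treatment; values are AC50 from concentration-response curves.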

[3] = Cellular Toxicity (caspase-3) H-4-II-E (AID 663); settings: H-4-II-E rat hepatoma, scaled: DMSO 0%, 100 µM tamoxifen 100%; at 92.2 µM (top of the series);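 also: cells exposed to compound for 16 hr before readout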
How it was run: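 Apoptosis induction is scored as increased luminescence from caspase 3/7 substrate cleavage in rat hepatoma H-4-II-E cells exposed to compound for 16 hr. Activity is scaled between DMSO and 100 uM tamoxifen.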

[4] = Cellular Toxicity (caspase-3) Hek293 (AID 664); settings: HEK293 caspase-3 activation, DMSO = 0%, 100 µM tamoxifen = 100%; at 92.2 µM (top of the series);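 also: cells exposed to compound for 16 h at 37 °C before readout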
How it was run: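 Activation of caspase-3/7 is measured as increased luminescence from cleaved peptide-aminoluciferin substrate in HEK293 cells treated 16 hours at 37 °C. AC50 values come from Hill-equation fits of concentration-response data.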

[5] = Cellular Toxicity (caspase-3) N2a (AID 665);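 also: compound exposure lasted 16 h at 37 °C before readout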
How it was run: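 Plated mouse neuroblastoma N2a cells received titrated compounds for 16 h in complete medium. Caspase activity was then detected with a peptide-aminoluciferin luminescent reagent.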

[6] = Cellular Toxicity (caspase-3) NIH 3T3 (AID 666);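 also: 0% = DMSO basal and 100% = 100 µM tamoxifen stimulation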
How it was run: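 Concentration-response qHTS in NIH 3T3 mouse fibroblasts scores caspase-3/7 activation as rising luminescence after 16 hr compound exposure. Signals are scaled between DMSO-only and 100 uM tamoxifen.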

[7] = Cellular Toxicity (caspase-3) Renal Proximal Tubule (AID 667); settings: Potency: caspase-3 activation;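 also: cells exposed to compound for 16 hours at 37 °C before detection; 0% = DMSO basal and 100% = 10 µM staurosporine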
How it was run: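 Caspase-Glo 3/7 read-out, rat primary kidney proximal tubule cells. Compound exposure 16 h, 37 °C; detection after 1 h at RT. Activity scaled to DMSO and 10 uM staurosporine.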

[8] = Cell Viability - LYMP2-001 (AID 921);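 also: cells exposed to compound for 24 h at 37 °C; 0% = DMSO only and full inhibition = tetraoctylammonium bromide control wells; nearly all actives have a fitted effect of over 70% in size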
How it was run: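 A lymphoblastoid cell line of human origin was treated with library compounds across a concentration series for 24 hours, and viable cell number was estimated from ATP-driven luciferase light output. Hill modeling gave AC50.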

[9] = biological target: Cytochrome P450 3A4 (Homo sapiens) (UniProt P08684); assay: qHTS Assay for Inhibitors and Substrates of Cytochrome P450 3A4 (AID 884); also: % is scaled to controls: 0 for no effect and ±100 for the full control effect; nearly all actives have a fitted effect of over 50% in size
Chain of Cytochrome P450 3A4 (Homo sapiens) (P08684 whole entry, looked up): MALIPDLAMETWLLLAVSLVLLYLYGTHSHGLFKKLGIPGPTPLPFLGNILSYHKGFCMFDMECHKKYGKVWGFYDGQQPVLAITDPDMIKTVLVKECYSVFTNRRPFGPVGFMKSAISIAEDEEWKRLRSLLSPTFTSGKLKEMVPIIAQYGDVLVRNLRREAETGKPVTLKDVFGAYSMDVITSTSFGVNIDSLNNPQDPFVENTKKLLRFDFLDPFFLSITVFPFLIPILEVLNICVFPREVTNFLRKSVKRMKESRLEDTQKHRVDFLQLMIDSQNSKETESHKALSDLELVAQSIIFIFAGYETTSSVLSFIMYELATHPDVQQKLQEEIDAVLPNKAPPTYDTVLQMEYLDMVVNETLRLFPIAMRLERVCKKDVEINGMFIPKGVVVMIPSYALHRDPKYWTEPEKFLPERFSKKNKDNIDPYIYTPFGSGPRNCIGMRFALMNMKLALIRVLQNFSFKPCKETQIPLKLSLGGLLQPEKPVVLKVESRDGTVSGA
How it was run: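 20 nM human CYP3A4 with 25 uM Luciferin-PPXE (at KM) in 200 mM KPO4, preincubated 10 min with compound; NADPH regeneration started a 60 min RT reaction. Luciferin detected by luminescence, normalized to 57 uM ketoconazole as full inhibition.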

[10] = biological target: Cytochrome P450 3A4 (Homo sapiens) (UniProt P08684); assay: qHTS Assay for Activators of Cytochrome P450 3A4 (AID 885); also: nearly all actives have a fitted effect of over 65% in size
How it was run: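 Quantitative HTS format: compounds preincubated with 20nM human CYP3A4 and Luciferin-PPXE substrate at KM, reaction started by NADPH regeneration, stopped after 60 min, luciferase luminescence read 20 min later.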

CO[Si](CCCNCCC[Si](OC)(OC)OC)(OC)OC
inactive: caspase-3 activation [1] 0.876% | outcome [2] | caspase-3 activation [3] 0.962% | caspase-3 activation [4] -1.43% | outcome [5] | outcome [6] | Potency [7] | Potency [8]

Nc1ccccc1S(=O)(=O)O
inactive: caspase-3 activation [1] -0.218% | outcome [2] | caspase-3 activation [3] -0.112% | caspase-3 activation [4] 1.83% | outcome [5] | outcome [6] | Potency [7] | Potency [9] | Potency [8]

Cc1ccc2ccccc2c1[N+](=O)[O-]
inactive: caspase-3 activation [1] 0.0968% | outcome [2] | caspase-3 activation [3] -1.44% | caspase-3 activation [4] -2.81% | outcome [5] | outcome [6] | Potency [7] | Potency [9] | Potency [8]

O=[N+]([O-])c1ccc2nc[nH]c2c1
inactive: caspase-3 activation [1] 0.38% | outcome [2] | caspase-3 activation [3] 2.59% | caspase-3 activation [4] 0.287% | outcome [5] | outcome [6] | Potency [7] | outcome [10] | Potency [8]

Nc1cc(Cl)c([N+](=O)[O-])cc1O
inactive: caspase-3 activation [1] -0.0539% | outcome [2] | caspase-3 activation [3] 1.74% | caspase-3 activation [4] 5.51% | outcome [5] | outcome [6] | Potency [7] | outcome [10] | Potency [8]

Cc1cc(C)cc(N)c1
inactive: caspase-3 activation [1] -0.679% | outcome [2] | caspase-3 activation [3] -0.0763% | caspase-3 activation [4] -0.185% | outcome [5] | outcome [6] | Potency [7] | Potency [9] | Potency [8]

S=C([S-])NCCNC(=S)[S-].[Zn+2]
inactive: caspase-3 activation [1] -0.549% | outcome [2] | caspase-3 activation [3] -1.93% | caspase-3 activation [4] 3% | outcome [5] | outcome [6] | Potency [7] | outcome [10] | Potency [8]

COC(=O)CC#N
inactive: caspase-3 activation [1] 0.486% | outcome [2] | caspase-3 activation [3] 1.64% | caspase-3 activation [4] 0.82% | outcome [5] | outcome [6] | Potency [7] | Potency [8]

CC(C)C=O
inactive: caspase-3 activation [1] 1.06% | outcome [2] | caspase-3 activation [3] 0.472% | caspase-3 activation [4] -1.91% | outcome [5] | outcome [6] | Potency [7] | Potency [9] | Potency [8]

COc1ccc(N)c(OC)c1
inactive: caspase-3 activation [1] 0.311% | outcome [2] | caspase-3 activation [3] 1.91% | caspase-3 activation [4] -1.28% | outcome [5] | outcome [6] | Potency [7] | outcome [10] | Potency [8]

Cc1ccccc1C#N
inactive: caspase-3 activation [1] 0.378% | outcome [2] | caspase-3 activation [3] 1.11% | caspase-3 activation [4] -1.44% | outcome [5] | outcome [6] | Potency [7] | Potency [9] | Potency [8]

Clc1ccc(Cl)c(Cl)c1Cl
inactive: caspase-3 activation [1] -0.853% | outcome [2] | caspase-3 activation [3] -0.982% | caspase-3 activation [4] -1.37% | outcome [5] | outcome [6] | Potency [7] | Potency [9] | Potency [8]

C[C@@H]1CC2(OC3C[C@@]4(C)C5=CC[C@H]6C(C)(C)C(O[C@@H]7OC[C@@H](O)[C@H](O)[C@H]7O)CC[C@@]67C[C@@]57CC[C@]4(C)C31)OC(O)C1(C)OC21 (stereo not given in full)
inactive: caspase-3 activation [1] -0.636% | outcome [2] | caspase-3 activation [3] 1.92% | caspase-3 activation [4] 2.55% | outcome [5] | outcome [6] | Potency [7] | outcome [10] | Potency [8]

CCOc1ccc(NC(C)=O)cc1N
inactive: caspase-3 activation [1] 0.11% | outcome [2] | caspase-3 activation [3] 0.579% | caspase-3 activation [4] -1.58% | outcome [5] | outcome [6] | Potency [7] | Potency [8]

C[C@@H]1O[C@@H](O[C@@H]2[C@@H](O)[C@H](OCCc3ccc(O)c(O)c3)O[C@H](CO[C@@H]3O[C@H](CO)[C@@H](O)[C@H](O)[C@H]3O)[C@H]2OC(=O)/C=C/c2ccc(O)c(O)c2)[C@H](O)[C@H](O)[C@H]1O
inactive: caspase-3 activation [1] -1.14% | outcome [2] | caspase-3 activation [3] -0.514% | caspase-3 activation [4] -1.55% | outcome [5] | outcome [6] | Potency [7] | outcome [10] | Potency [8]

Nc1nc2ccccc2[nH]1
inactive: caspase-3 activation [1] -0.927% | outcome [2] | caspase-3 activation [3] -0.868% | caspase-3 activation [4] 0.0156% | outcome [5] | outcome [6] | Potency [7] | Potency [8]

Cc1ccc(Br)cc1
inactive: caspase-3 activation [1] -0.699% | outcome [2] | caspase-3 activation [3] 0.265% | caspase-3 activation [4] 0.98% | outcome [5] | outcome [6] | Potency [9] | Potency [8]

Nc1cccc(C(F)(F)F)c1
inactive: caspase-3 activation [1] 2.31% | outcome [2] | caspase-3 activation [3] -0.107% | caspase-3 activation [4] 2.75% | outcome [5] | outcome [6] | Potency [7] | Potency [8]

O=C(O)CCSSCCC(=O)O
inactive: caspase-3 activation [1] -0.167% | outcome [2] | caspase-3 activation [3] -0.00623% | caspase-3 activation [4] -0.885% | outcome [5] | outcome [6] | Potency [9] | Potency [8]

CCNS(=O)(=O)c1ccc(C)cc1
inactive: caspase-3 activation [1] -0.106% | outcome [2] | caspase-3 activation [3] -1.14% | caspase-3 activation [4] -2.66% | outcome [5] | outcome [6] | Potency [9] | Potency [8]

Cc1c(N)cccc1N
inactive: caspase-3 activation [1] -0.29% | outcome [2] | caspase-3 activation [3] 0.28% | caspase-3 activation [4] 0.0499% | outcome [5] | outcome [6] | Potency [7] | Potency [8]
